Common to all, as to format: functional
Assay [1] addresses Solute carrier family 2, facilitated glucose transporter member 1 (Homo sapiens) (UniProt P11166). The assay can be described thus: ST_JUDE_LEISH: Cytotoxicity at 2uM final concentration against transgenic Leishmania Mexicana promastigotes LmGLUT1 that are glucose transport deficient and complemented with the human glucose transporter GLUT1. Activity is measured by DNA content using SYBR green in vitro.

Assay [2] addresses Hexose transporter 1 (Plasmodium falciparum) (UniProt O97467). As to the kind of experiment: ST_JUDE_LEISH: Cytotoxicity at 2uM final concentration against transgenic Leishmania Mexicana promastigotes LmPfHT that are glucose transport deficient and complemented with the Plasmodium falciparum hexose transporter. Activity is measured by DNA content using SYBR green in vitro.
Assay [3] concerns the target Glucose transporter (Leishmania mexicana) (UniProt O61059). As to the kind of experiment: ST_JUDE_LEISH: Cytotoxicity at 2uM final concentration against transgenic Leishmania Mexicana promastigotes LmGT2 that are glucose transport deficient and complemented with the L. Mexicana glucose transporter 2. Activity is measured by DNA content using SYBR green in vitro.

The results in this text go back to ChEMBL document CHEMBL3433997, “St. Jude Leishmania screening dataset” (2016).

By inhibition is commonly meant the drop in the measured response relative to a control, in per cent.

SMILES strings stand for the structures.

Solute carrier family 2, facilitated glucose transporter member 1 (Homo sapiens), sequence (P11166 whole entry): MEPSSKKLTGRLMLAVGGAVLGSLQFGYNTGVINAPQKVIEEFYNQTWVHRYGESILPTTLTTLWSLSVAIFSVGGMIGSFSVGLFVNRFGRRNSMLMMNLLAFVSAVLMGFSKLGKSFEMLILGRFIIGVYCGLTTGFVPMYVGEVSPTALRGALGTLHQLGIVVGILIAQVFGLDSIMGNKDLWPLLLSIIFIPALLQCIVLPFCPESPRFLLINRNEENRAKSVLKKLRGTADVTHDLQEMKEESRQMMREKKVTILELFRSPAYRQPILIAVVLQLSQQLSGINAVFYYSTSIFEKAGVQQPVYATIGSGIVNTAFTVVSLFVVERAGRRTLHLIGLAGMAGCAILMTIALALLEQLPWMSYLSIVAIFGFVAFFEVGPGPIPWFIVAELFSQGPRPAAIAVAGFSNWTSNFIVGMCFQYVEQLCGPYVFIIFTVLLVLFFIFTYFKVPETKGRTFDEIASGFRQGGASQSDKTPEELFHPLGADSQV

For `Cc1cc2c(cc1C(F)(F)F)N(C(=O)Nc1cc(OCCN(C)C)cc(C(F)(F)F)c1)CC2`, the inhibition in assay [1] was -0.72%; in assay [2] it was -1.6%; in assay [3], -0.42%.

Consider `Cc1nnc2c(NC(=O)NC3CCCC3)cc3ccc(-c4cccc(CN(C)C)c4)cc3n12`, for which the inhibition in assay [1] was 2.19%; in assay [2], 2.6%; in assay [3], 0.64%.

As to `Clc1ccc(Nc2nc(NCc3ccccc3)nc(N/N=C/c3ccccn3)n2)cc1`, the inhibition in assay [1] was 83.7%; in assay [2], 83.5%; in assay [3], 77.6%.

Regarding `O=C(NC1CCN(c2ccnc3ccccc23)C1)c1cccc(C(F)(F)F)c1` (stereo unspecified), the results for the inhibition in assay [1], in assay [2] and in assay [3] were 2.99%, 1.24% and 1.91%, respectively.

Consider `CN1CCC(NCc2ccc(-c3cnc(NCc4ccccc4)nc3)cc2)CC1`, for which the inhibition was found to be 1.18% in assay [1], 4.31% in assay [2] and 2.57% in assay [3].

Regarding `CCN(CC)CCCN(CCCN(CC)CC)c1cc(C)nc(Nc2ccc(Br)cc2)n1`, the inhibition is 0.34% in assay [1], 0.99% in assay [2] and -0.4% in assay [3].

In the case of `Cn1ccnc1CNC(=O)c1ccc(-c2ccc(-c3nc4cc(C(F)(F)F)ccc4[nH]3)s2)cc1`, the inhibition was found to be 4.17% in assay [1], 3.3% in assay [2] and 2.03% in assay [3].

On to `COc1ccc(Nc2nccc(N3CCC(NC(=O)c4cccc(NC(C)=O)c4)C3)n2)cc1` (stereo unspecified), for which the inhibition is 0.39% in assay [1], 0.61% in assay [2] and 1.86% in assay [3].

In the case of `OCc1ccc(-c2cncc(Nc3ccc(F)c(Cl)c3)c2)cc1`, the values for the inhibition in assay [1], in assay [2] and in assay [3] were 3.7%, 4.21% and 1.04%, respectively.

Consider `CCc1ccc(CN2CCC(CN(c3ccc(N4CCOCC4)c(F)c3)S(=O)(=O)c3ccc(C(C)(C)CC)cc3)CC2)cc1`, for which the inhibition in assay [1] turned out to be 3.54%; in assay [2] it was 0.74%; in assay [3], 3.68%.

For the compound `CCNc1cc(C(=O)N[C@@H](Cc2cc(F)cc(F)c2)[C@H](O)CNCc2cccc(C(F)(F)F)c2)cc(N2CCCCS2(=O)=O)c1`, the inhibition in assay [1] is -0.07%; in assay [2], -0.7%; in assay [3], -1.62%.

As to `c1ccc2[nH]c(-c3ccc(-c4ccc(CN5CCN(CCN6CCOCC6)CC5)cc4)cc3)nc2c1`, the inhibition in assay [1] is 11.2%; in assay [2], 12.4%; in assay [3], 4.36%.
